Laboratory results as given in PubChem BioAssay (NCATS).
Values joined by “and” are separate entries in the source; they are usually repeats but may differ in a detail not shown here. Equal values may be shown once. Records with an inconclusive call do not appear. Entries that show only a call come without a potency. Active and inactive are the calls of the source. Unless noted, the call rests on the fitted dose curve; in most records, active means well fitted curve in the direction sought with a large enough effect; inconclusive means small, poorly fitted or top-dose-only effect, or another doubt; inactive means no such curve, though single readings can be large; an effect the other way counts as inactive or inconclusive. *1 amine or outer side, *2 acyl side, *3 side chain or, on linkers, in order; H or OH if unused. Where a SMILES comes first, the peptide text is derived from it. Bridges are numbered along the chain shown (N, C = ends). X6 = O=C(CCC[*:2])[*:1]

How the values were obtained:
[1] = qHTS profiling of the MIPE4 collection as inhibitors of Plasmodium falciparum (HB3) proliferation (AID 743347; call rule not given here); details: P. falciparum HB3 in erythrocytes, SYBR Green DNA, 72 h; at 28.5 µM (top of the series) unless noted
In short: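 Erythrocytes infected with P. falciparum (0.3% parasitemia, 2.5% hematocrit) incubated with compounds 72 h at 37 C, 5% CO2. Lysis with saponin/Triton buffer containing SYBR Green I, overnight at room temperature in the dark; DNA fluorescence (485/535 nm) normalised to 0.29 uM artemisinin and DMSO.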

[2] = P-glycoprotein substrates identified in KB-3-1 adenocarcinoma cell line, qHTS therapeutic library screen (AID 1346986); details: KB-3-1 parental cells viability, CellTiter-Glo, 72 h; series mostly up to 44.5 µM; further: nearly all actives have a fitted effect of over 60% in size;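 further: potency means the concentration at half of the fitted maximal effect; potency is for cytotoxicity meaning loss of cell viability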
In short: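 KB-3-1 parental cells and P-gp-overexpressing KB-8-5-11 (colchicine omitted during assay) plated at 500 cells/well, dosed in dose-response, incubated 72 h at 37 degree C. CellTiter-Glo luminescence read; KB-8-5-11 also tested with tariquidar.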

[3] = P-glycoprotein substrates identified in KB-8-5-11 adenocarcinoma cell line, qHTS therapeutic library screen (AID 1346987); details: KB-8-5-11 (P-gp overexpressing) viability, CellTiter-Glo, 72 h; series mostly up to 44.5 µM; further: nearly all actives have a fitted effect of over 65% in size; further: potency means the concentration at half of the fitted maximal effect
In short: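 P-gp-mediated resistance screen: KB-8-5-11 cells treated 72 h with compounds in dose-response. CellTiter-Glo viability.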

C[C@@H]1CCN(C(=O)CC#N)C[C@@H]1N(C)c1ncnc2[nH]ccc12
growth, % of control [1]: 96.8%

O=C(/C=C/c1ccc(O)cc1)OCC1=CC2OC(=O)C3=CO[C@@H](O[C@@H]4O[C@H](CO)[C@@H](O)[C@H](O)[C@H]4O)[C@H]1[C@@H]32 (some centres not stated)
Potency [2]: inactive
Potency [3]: inactive

CCCCN(CCCC)C(=O)CN1C[C@H](c2ccc3c(c2)OCO3)[C@@H](C(=O)O)[C@@H]1c1ccc(OC)cc1
Potency [2]: inactive
Potency [3]: inactive

CO/N=C(/C(=O)N[C@@H]1C(=O)N2C(C(=O)O)=C(CSC(=O)c3ccco3)CS[C@H]12)c1csc(N)n1
Potency [2]: inactive
Potency [3]: inactive

C[C@@H]1C[C@H](O[C@@H]2O[C@H](CO[C@@H]3OC[C@](O)(CO)[C@H]3O)[C@@H](O)[C@H](O)[C@H]2O)CC(C)(C)[C@H]1/C=C/[C@@H](C)O
Potency [2]: inactive
Potency [3]: inactive

CC(=O)O[C@@H]1[C@H](O[C@@H]2OC[C@](O)(CO)[C@H]2O)[C@@H](O[C@@H]2O[C@@H](C)[C@H](O)[C@@H](O)[C@H]2O)[C@H](OC(=O)[C@]23CCC(C)(C)C[C@H]2C2=CCC4[C@@]5(C)C[C@H](O)[C@H](O[C@@H]6O[C@H](C(=O)O)[C@@H](O)[C@H](O)[C@H]6O)[C@@](C)(C(=O)O)C5CC[C@@]4(C)[C@]2(C)CC3)O[C@@H]1C (some centres not stated)
outcome [2]: inactive [at 9.29 µM]
activity change, negative = cytotoxicity [3]: 1.88% [at 9.29 µM] (inactive)

C=CCc1ccc(O[C@@H]2O[C@H](CO)[C@@H](O)[C@H](O)[C@H]2O)c(OC)c1
Potency [2]: inactive
Potency [3]: inactive

C=C1CC[C@H]2[C@@H](/C=C(\C)C(=O)[C@@]3(OC(C)=O)C[C@H](C)[C@H](OC(C)=O)[C@@H]3[C@H]1OC(C)=O)C2(C)C
Potency [2]: inactive
Potency [3]: inactive

O=C(/C=C/c1c(C(=O)O)[nH]c2cc(Cl)cc(Cl)c12)Nc1ccccc1
Potency [2]: inactive
Potency [3]: inactive

CC[C@H](C)[C@@H]1NC(=O)[C@H](Cc2ccc(OC)cc2)NC(=O)CCCSC[C@@H](C(=O)N2CCC[C@H]2C(=O)N[C@@H](CC(C)C)C(=O)NCC(N)=O)NC(=O)[C@H](CC(N)=O)NC(=O)[C@H](CCC(N)=O)NC1=O (Y(Me)IQNCPLG-NH2; linker N-5 via X6)
Potency [2]: inactive
Potency [3]: inactive

CC1=CC(=O)C2C(C)(C)CC(O)CC2(C)C1CO (configuration not stated)
Potency [2]: inactive
Potency [3]: inactive

C[C@@H]1O[C@@H](O[C@H]2[C@H](OC(=O)C34CCC5(C)C(=CCC6C7(C)CC(O)C(O[C@@H]8O[C@H](C(=O)O)[C@@H](O)[C@H](O)[C@H]8O)C(C)(C(=O)O)C7CCC65C)C3CC(C)(C)CC4O)O[C@H](C)[C@@H](O)[C@@H]2O)[C@H](O)[C@@H](O[C@@H]2OC[C@](O)(CO)[C@H]2O[C@@H]2O[C@H](CO)[C@@H](O)[C@H](O)[C@H]2O)[C@H]1O (some centres not stated)
outcome [2]: inactive [at 9.29 µM]
activity change, negative = cytotoxicity [3]: 5.75% [at 9.29 µM] (inactive)

C=C1C(=O)OC2CC(C)=C(C(C)CCCO[C@@H]3O[C@H](CO)[C@@H](O)[C@H](O)[C@H]3O)C(O)C12 (some centres not stated)
Potency [2]: inactive
Potency [3]: inactive

CC(=O)c1cnc2ccc(-c3cc(Cl)c(O)c(Cl)c3)nc2c1NC1CCC(CN(C)C)CC1 (configuration not stated)
Potency [2]: 13 nM (active)
Potency [3]: 119 nM (active) and 23.1 nM (active)

C=C1[C@H]2[C@H](O[C@@H]3O[C@H](COC(=O)/C=C/c4cc(OC)c(O)c(OC)c4)[C@@H](O)[C@H](O)[C@H]3O)OC=C(C(=O)O)[C@H]2C[C@@H]1O
Potency [2]: inactive
Potency [3]: inactive

CC(C)CC(=O)O[C@@H]1OC=C(CO[C@@H]2O[C@H](CO[C@@H]3O[C@H](CO)[C@@H](O)[C@H](O)[C@H]3O)[C@@H](O)[C@H](O)[C@H]2O)[C@H]2C[C@H](O)[C@@H](CO)[C@@H]12
Potency [2]: inactive
Potency [3]: inactive

CC(C(=O)O)C1CCC2(C)C3C(=O)C=C4C(CCC(=O)C4(C)C)C3(C)CCC12C (configuration not stated)
Potency [2]: inactive
Potency [3]: inactive

C[C@@H]1O[C@@H](O[C@H]2[C@H](O)[C@@H](C(=O)O)O[C@@H](O[C@H]3CC[C@@]4(C)C(CC[C@]5(C)C4CC=C4C6CC(C)(C)CC[C@]6(C(=O)O)CC[C@]45C)C3(C)C)[C@@H]2O[C@@H]2O[C@H](CO)[C@@H](O)[C@H](O)[C@H]2O)[C@H](O)[C@H](O)[C@H]1O (some centres not stated)
outcome [2]: inactive [at 9.29 µM]
outcome [3]: inactive [at 9.29 µM]

C/C=C(\C)C(=O)O[C@@H](C)[C@H]1CC[C@]2(O)C3CCC4C[C@@H](OC5CC(OC)C(OC6CC(OC)C(OC7CC(OC)C(OC8OC(C)C(OC9OC(CO)C(O)C(O)C9O)C(OC)C8O)C(C)O7)C(C)O6)C(C)O5)CC[C@]4(C)C3[C@H](O)[C@@H](O)[C@]12C (some centres not stated)
outcome [2]: inactive [at 9.29 µM]
activity change, negative = cytotoxicity [3]: 2.39% [at 9.29 µM] (inactive)
